Test in all cases: DAPPL (digital affinity profiling via proximity ligation, sequencing); 10 mM Tris-HCl pH 7.5, 50 mM NaCl, 1 mM DTT, 4% glycerol, room temperature, 30 min; GST-TFs on glutathione beads, 16-mer random dsDNA library, 0.1% formaldehyde crosslink after washing; high values mean tight binding
Holding throughout (conditions): protein: recombinant; tags: N-terminal GST; dsDNA, one strand shown

In one assay the target is T1, ELK1 (Homo sapiens, UniProt P19419 1-428).
T1 sequence: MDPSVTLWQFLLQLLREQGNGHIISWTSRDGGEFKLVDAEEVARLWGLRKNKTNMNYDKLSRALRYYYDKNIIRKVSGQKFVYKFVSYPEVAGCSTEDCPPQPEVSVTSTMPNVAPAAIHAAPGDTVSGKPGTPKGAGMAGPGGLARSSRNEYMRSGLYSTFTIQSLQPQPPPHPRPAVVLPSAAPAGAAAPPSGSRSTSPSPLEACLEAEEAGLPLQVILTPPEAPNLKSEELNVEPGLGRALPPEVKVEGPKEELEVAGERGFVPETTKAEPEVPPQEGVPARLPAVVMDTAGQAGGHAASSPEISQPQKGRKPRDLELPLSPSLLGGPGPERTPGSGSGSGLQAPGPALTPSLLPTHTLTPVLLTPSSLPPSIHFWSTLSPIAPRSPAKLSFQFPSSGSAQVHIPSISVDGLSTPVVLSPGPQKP
The procedure, abridged:
(§1)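 Beads coated with glutathione captured GST-fused human transcription factors that had been expressed in yeast, and the factors were then given DNA barcodes and pooled with a tag-only sample. The pools were incubated with 200 nmole of a random double-stranded 16-mer DNA library in Tris/NaCl/DTT/glycerol buffer for 30 min at room temperature, washed, crosslinked with 0.1% formaldehyde and proximity-ligated with BsaI/T4 ligase at 37 °C for 1 h. PCR amplification and Illumina NextSeq500 sequencing came last. Binding signal is each hexamer's read frequency for a factor divided by its frequency for the tag-only sample.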

For a further assay, the target named is T2, GABPA (Homo sapiens, UniProt Q06546 1-454).
T2 sequence: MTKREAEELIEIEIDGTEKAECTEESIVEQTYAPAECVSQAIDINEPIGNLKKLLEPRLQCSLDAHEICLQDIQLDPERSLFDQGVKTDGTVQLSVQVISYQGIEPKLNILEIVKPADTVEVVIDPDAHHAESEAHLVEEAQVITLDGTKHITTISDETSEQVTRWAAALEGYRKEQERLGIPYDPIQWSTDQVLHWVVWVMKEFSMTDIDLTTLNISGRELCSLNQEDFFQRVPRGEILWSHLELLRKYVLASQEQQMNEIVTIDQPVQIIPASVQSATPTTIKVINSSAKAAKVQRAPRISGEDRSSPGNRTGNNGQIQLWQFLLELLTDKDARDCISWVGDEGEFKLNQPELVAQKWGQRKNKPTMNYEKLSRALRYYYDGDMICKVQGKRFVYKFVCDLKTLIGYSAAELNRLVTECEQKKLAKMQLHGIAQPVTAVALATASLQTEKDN
An outline of the steps:
as §1

The next assay concerns the target T3, ERG (Homo sapiens, UniProt P11308 1-479).
T3 sequence: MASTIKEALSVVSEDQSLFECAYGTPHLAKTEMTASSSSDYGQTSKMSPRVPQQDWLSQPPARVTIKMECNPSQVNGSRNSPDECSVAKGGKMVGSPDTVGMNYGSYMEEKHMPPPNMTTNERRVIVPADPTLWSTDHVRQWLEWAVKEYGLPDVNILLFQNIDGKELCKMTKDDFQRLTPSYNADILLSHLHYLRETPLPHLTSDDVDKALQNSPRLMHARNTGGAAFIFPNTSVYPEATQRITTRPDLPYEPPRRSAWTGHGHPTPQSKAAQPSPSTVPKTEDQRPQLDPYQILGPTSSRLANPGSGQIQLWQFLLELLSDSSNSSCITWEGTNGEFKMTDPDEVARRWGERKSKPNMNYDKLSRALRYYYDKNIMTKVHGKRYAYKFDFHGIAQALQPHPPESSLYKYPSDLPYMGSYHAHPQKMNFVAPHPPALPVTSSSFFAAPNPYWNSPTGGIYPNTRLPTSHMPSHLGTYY
An outline of the steps: as §1

A further assay deals with ELF1 (Homo sapiens, UniProt P32519 1-619). An outline of the steps: as §1
The target in the next assay is T4, EHF (Homo sapiens, UniProt Q9NZC4 1-300).
T4 sequence: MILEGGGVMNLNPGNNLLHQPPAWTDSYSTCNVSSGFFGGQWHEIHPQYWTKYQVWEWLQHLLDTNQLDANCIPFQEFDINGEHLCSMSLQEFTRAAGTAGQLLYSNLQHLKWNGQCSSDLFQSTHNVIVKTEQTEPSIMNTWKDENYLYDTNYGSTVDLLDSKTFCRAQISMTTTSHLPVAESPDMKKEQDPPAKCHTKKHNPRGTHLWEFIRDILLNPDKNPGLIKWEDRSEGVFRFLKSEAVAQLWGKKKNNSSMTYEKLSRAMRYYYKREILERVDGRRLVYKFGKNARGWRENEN
An outline of the steps: as §1

A further assay has as its target SPI1 (Homo sapiens, UniProt P17947 1-270). The procedure, abridged:
as §1

A further assay deals with SPIB (Homo sapiens, UniProt Q01892 1-262). The procedure, abridged: as §1
For the next assay, the target named is T5, FEV (Homo sapiens, UniProt Q99581 1-238).
T5 sequence: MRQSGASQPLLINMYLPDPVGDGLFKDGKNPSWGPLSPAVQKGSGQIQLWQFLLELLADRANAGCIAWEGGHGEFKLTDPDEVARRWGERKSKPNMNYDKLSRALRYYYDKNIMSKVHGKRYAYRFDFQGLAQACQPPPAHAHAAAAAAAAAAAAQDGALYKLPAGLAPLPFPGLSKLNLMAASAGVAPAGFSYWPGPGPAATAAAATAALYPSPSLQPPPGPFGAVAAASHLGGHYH
The procedure, abridged: as §1

Another assay concerns the target ETV5 (Homo sapiens, UniProt P41161 1-510). An outline of the steps: as §1
A further assay deals with ELF4 (Homo sapiens, UniProt Q99607 1-663). The procedure, abridged:
as §1

The next assay addresses T6, ELK4 (Homo sapiens, UniProt P28324-2 1-405).
T6 sequence: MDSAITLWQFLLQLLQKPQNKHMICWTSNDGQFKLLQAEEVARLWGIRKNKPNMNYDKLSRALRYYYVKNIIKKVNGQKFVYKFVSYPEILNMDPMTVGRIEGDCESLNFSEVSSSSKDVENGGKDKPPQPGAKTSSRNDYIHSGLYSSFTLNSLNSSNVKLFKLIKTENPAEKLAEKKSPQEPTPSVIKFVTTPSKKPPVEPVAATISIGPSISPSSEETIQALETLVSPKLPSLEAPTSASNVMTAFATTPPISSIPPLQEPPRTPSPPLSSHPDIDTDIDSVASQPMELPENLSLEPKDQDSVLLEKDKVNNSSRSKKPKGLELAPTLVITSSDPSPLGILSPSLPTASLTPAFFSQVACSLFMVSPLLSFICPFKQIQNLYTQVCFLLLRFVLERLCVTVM
The procedure, abridged: as §1

The target in a further assay is T7, ETV2 (Homo sapiens, UniProt O00321 1-342).
T7 sequence: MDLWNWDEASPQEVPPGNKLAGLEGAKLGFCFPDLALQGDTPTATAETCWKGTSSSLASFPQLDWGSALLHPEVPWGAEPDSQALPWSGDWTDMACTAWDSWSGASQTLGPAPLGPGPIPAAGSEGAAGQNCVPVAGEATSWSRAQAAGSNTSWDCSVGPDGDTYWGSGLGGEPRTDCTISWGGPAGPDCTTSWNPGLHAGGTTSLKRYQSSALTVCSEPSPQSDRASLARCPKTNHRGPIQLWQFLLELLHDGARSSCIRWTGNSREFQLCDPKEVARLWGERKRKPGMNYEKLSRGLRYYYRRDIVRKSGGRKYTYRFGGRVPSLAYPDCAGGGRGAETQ
The procedure, abridged: as §1

In the next assay the target is ETV1 (Homo sapiens, UniProt P50549 1-477). The procedure, abridged: as §1
The next assay concerns the target T8, ERF (Homo sapiens, UniProt P50548 1-548).
T8 sequence: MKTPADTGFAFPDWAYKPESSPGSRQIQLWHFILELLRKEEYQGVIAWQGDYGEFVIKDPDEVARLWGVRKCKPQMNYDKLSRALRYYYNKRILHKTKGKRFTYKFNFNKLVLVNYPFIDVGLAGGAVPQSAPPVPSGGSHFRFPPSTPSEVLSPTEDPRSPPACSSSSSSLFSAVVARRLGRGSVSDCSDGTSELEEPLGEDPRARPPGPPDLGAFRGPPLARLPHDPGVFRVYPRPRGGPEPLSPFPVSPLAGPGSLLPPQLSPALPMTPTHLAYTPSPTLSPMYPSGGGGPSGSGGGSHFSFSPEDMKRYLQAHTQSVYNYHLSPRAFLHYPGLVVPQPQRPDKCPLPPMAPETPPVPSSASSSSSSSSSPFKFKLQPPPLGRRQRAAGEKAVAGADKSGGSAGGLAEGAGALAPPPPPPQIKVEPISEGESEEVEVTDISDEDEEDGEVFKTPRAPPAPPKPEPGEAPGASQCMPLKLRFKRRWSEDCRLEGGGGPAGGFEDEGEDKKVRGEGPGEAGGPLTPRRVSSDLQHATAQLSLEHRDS
The procedure, abridged: as §1

A further assay deals with T9, ETV3L (Homo sapiens, UniProt Q6ZN32 1-361).
T9 sequence: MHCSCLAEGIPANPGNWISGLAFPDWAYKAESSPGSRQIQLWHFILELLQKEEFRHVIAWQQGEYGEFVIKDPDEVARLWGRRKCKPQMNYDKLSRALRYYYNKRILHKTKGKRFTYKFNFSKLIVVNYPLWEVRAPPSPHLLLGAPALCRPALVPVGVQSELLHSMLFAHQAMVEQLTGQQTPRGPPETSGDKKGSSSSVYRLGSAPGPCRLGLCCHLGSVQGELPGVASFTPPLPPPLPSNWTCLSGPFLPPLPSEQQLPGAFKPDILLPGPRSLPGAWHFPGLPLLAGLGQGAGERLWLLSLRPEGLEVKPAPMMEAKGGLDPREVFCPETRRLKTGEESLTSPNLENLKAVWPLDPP
The procedure, abridged:
as §1

The next assay concerns the target T10, ETS2 (Homo sapiens, UniProt P15036 1-469).
T10 sequence: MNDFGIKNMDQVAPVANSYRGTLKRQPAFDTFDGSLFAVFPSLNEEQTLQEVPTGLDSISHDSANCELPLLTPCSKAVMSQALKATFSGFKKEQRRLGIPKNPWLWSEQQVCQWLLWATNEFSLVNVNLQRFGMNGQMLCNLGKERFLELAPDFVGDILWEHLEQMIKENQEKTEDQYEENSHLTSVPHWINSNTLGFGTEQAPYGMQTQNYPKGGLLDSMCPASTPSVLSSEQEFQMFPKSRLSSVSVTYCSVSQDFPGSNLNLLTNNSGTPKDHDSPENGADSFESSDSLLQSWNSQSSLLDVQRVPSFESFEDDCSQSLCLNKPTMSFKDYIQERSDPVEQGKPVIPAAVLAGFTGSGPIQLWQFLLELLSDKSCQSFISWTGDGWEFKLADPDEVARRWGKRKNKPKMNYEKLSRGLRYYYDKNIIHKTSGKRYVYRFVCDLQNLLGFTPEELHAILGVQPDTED
An outline of the steps: as §1

Another assay addresses T11, SPDEF (Homo sapiens, UniProt O95238 1-335).
T11 sequence: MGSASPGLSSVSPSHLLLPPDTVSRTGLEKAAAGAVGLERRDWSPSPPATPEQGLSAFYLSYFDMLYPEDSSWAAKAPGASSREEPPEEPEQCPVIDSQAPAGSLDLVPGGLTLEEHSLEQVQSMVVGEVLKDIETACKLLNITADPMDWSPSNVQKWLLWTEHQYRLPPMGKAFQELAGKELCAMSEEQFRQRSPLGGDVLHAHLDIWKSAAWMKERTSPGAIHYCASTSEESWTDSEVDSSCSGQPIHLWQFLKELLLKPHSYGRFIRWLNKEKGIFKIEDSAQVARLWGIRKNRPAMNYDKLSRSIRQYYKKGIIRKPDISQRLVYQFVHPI
An outline of the steps: as §1

For the next assay, the target named is T12, ETV7 (Homo sapiens, UniProt Q9Y603 1-341).
T12 sequence: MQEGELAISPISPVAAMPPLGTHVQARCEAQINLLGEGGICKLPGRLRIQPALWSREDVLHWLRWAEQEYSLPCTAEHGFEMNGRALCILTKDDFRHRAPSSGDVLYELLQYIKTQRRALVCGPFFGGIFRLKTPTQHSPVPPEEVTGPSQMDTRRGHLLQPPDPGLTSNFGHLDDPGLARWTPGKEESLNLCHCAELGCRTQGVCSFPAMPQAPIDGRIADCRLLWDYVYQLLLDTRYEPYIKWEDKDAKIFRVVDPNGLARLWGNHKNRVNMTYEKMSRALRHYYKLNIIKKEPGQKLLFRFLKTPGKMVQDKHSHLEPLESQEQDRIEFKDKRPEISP
The procedure, abridged:
as §1

A further assay concerns the target T13, ETV3 (Homo sapiens, UniProt P41162-2 1-143).
T13 sequence: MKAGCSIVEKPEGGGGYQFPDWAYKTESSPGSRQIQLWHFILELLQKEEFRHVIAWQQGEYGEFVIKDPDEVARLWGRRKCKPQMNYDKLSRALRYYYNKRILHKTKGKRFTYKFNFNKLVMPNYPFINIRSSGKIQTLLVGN
An outline of the steps: as §1

The target in the next assay is ETV6 (Homo sapiens, UniProt P41212 1-452). An outline of the steps: as §1
Chain of ETV6 (P41212 whole entry): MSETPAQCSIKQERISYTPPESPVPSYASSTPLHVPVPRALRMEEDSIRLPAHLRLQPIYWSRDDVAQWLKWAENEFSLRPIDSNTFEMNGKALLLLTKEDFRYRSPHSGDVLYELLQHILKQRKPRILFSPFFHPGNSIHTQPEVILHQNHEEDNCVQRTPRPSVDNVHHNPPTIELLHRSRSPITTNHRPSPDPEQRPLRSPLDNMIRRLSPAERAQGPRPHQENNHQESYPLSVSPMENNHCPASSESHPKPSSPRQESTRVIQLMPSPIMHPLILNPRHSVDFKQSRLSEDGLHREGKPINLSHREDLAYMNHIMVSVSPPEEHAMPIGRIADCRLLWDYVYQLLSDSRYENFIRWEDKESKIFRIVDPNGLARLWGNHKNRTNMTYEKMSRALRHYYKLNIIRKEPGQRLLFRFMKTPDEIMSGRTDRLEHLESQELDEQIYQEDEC

Chain of ETV1 (P50549 whole entry): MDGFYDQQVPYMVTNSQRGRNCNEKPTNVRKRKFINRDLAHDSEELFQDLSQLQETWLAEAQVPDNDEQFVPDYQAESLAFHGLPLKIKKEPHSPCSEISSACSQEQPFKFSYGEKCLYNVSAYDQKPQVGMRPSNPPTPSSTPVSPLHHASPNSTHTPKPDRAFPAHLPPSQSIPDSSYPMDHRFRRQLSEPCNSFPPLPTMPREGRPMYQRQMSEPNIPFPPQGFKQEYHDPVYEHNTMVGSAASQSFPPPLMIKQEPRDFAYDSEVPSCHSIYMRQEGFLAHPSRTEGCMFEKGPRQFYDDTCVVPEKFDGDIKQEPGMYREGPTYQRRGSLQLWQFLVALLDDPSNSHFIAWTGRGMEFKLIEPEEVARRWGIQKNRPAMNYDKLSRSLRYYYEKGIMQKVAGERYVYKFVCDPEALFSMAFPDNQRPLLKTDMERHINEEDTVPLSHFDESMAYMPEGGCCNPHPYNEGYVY
Chain of ELF4 (Q99607 whole entry): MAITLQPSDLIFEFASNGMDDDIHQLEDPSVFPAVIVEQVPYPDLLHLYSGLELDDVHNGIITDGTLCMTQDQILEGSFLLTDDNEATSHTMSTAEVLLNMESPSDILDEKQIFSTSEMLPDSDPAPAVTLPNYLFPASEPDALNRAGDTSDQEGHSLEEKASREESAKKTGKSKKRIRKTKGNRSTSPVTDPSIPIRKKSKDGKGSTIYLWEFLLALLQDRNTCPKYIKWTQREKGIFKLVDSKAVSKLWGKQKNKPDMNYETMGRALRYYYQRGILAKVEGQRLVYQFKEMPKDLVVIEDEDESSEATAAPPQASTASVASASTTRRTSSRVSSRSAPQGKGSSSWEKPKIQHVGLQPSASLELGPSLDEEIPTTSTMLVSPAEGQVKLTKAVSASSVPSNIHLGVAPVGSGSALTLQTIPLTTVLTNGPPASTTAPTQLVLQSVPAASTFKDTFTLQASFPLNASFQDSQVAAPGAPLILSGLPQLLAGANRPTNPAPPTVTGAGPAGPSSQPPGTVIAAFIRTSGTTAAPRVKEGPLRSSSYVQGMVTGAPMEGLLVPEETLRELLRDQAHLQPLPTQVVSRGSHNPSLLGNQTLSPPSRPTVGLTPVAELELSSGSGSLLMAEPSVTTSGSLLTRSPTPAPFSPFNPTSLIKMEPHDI
Chain of SPIB (Q01892 whole entry): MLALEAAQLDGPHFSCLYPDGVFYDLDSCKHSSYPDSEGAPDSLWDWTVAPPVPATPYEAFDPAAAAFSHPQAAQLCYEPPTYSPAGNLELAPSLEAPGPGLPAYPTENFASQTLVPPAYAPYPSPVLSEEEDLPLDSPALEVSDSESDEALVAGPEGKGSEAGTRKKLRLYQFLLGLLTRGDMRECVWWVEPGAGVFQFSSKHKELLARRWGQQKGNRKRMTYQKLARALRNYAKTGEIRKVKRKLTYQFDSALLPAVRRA
Chain of ETV5 (P41161 whole entry): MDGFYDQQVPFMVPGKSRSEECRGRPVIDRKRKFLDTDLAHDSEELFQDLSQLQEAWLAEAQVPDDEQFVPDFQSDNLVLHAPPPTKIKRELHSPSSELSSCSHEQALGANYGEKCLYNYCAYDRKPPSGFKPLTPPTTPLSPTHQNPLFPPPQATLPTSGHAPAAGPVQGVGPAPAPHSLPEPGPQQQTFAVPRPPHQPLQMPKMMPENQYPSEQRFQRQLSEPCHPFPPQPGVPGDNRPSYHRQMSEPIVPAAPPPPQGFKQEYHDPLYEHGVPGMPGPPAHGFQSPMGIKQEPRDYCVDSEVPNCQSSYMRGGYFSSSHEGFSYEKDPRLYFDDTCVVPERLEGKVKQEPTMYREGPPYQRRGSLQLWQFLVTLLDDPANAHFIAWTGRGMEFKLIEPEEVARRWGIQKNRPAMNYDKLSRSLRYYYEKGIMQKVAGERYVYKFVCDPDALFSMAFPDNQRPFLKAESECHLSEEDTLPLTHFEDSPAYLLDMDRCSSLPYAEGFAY
Chain of ELF1 (P32519 whole entry): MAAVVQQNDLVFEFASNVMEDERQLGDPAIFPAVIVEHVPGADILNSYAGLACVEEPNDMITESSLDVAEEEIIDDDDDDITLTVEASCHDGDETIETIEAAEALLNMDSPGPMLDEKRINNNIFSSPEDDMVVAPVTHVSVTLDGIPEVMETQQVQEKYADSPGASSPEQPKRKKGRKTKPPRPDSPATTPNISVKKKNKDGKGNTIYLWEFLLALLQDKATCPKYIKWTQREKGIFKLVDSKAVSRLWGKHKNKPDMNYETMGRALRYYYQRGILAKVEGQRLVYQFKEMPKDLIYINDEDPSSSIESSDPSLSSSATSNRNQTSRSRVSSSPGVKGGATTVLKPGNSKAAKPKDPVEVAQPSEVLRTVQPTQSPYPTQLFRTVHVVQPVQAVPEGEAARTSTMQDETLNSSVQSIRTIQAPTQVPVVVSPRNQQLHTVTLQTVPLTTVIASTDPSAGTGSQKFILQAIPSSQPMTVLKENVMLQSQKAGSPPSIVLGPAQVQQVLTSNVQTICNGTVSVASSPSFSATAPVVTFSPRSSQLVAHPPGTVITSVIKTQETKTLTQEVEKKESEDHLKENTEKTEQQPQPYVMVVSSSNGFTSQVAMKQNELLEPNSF

On to CCAACC, for which the binding signal is 1.1 fold enrichment (6-mer frequency, TF over GST control) with ELK1; 1.01 fold enrichment (6-mer frequency, TF over GST control) in the assay with GABPA; 1.09 fold enrichment (6-mer frequency, TF over GST control) with ERG; 1.16 fold enrichment (6-mer frequency, TF over GST control) in the assay with ELF1; 1.04 fold enrichment (6-mer frequency, TF over GST control) with EHF; 1.11 fold enrichment (6-mer frequency, TF over GST control) with SPI1. Besides, the binding signal in the assay with SPIB was 1.06 fold enrichment (6-mer frequency, TF over GST control); with FEV, 1.1 fold enrichment (6-mer frequency, TF over GST control); with ETV5 it was 1.01 fold enrichment (6-mer frequency, TF over GST control); in the assay with ELF4, 1.15 fold enrichment (6-mer frequency, TF over GST control); in the assay with ELK4 it was 1.13 fold enrichment (6-mer frequency, TF over GST control); in the assay with ETV2, 1.08 fold enrichment (6-mer frequency, TF over GST control). Moreover, the binding signal is 1.04 fold enrichment (6-mer frequency, TF over GST control) with ETV1; 1.14 fold enrichment (6-mer frequency, TF over GST control) with ERF; 1.09 fold enrichment (6-mer frequency, TF over GST control) with ETV3L; 1.18 fold enrichment (6-mer frequency, TF over GST control) with ETS2; 1.11 fold enrichment (6-mer frequency, TF over GST control) with SPDEF; 1.07 fold enrichment (6-mer frequency, TF over GST control) with ETV7. The binding signal was 1.11 fold enrichment (6-mer frequency, TF over GST control) with ETV3 and 1.08 fold enrichment (6-mer frequency, TF over GST control) with ETV6.

Source of the values: paper PMC7862700, “An all-to-all approach to the identification of sequence-specific readers for epigenetic DNA modifications on cytosine”.
